# Rows were chosen to be rich in hits. Some 12% of all compounds tested hit in one or more screens of this group.
# ROMK mod – ROMK potassium channel modulators, primary screen, cell-based, thallium flux, MLSMR library. ATP-sensitive inward rectifier potassium channel 1 (Homo sapiens), P48048. Tet-inducible ROMK, thallium flux fluorescence; actives lie on both sides. B-score at 10 µM. 130,000 tested, 2% active;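 active means signal ratio slope over the read window, or its plate-corrected B-score, at least 3 SD from the plate mean, either direction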;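 further: B-score of the F/F0 ratio slope over 7 to 12 s after thallium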
# WT yeast gro inh – growth inhibition of WT strain, primary screen, mitochondrial fusion inhibitor project, WT and mutant strains, chemical genetic | mitochondrial fusion phenotypic screen | inhibition, % at 10 µM | 190,000 tested, 2.1% active; in the data active means inhibition above about 58%; tested in S. cerevisiae
# KCC2 mod – KCC2 cotransporter modulators, thallium flux, primary screen, cell-based, HEK293 KCC2, FluoZin-2 fluorescence, MLSMR; KCC2 cells, thallium flux FluoZin-2 fluorescence; AID 1456, 2008; B-score of Tl+ flux slope (higher = more flux/activation; lower = inhibition) at 10 µM; 190,000 tested, 2.2% active; Solute carrier family 12 member 5 (Homo sapiens), Q9H2X9;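 active means thallium flux slope and its plate-corrected score both differing from the plate sample mean at a set confidence after two filtering rounds, in either direction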;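 further: slope of fluorescence scaled to starting intensity during 10 to 20 s after thallium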
# m-calpain inh – inhibitors of pig calpain II, primary screen, biochemical, fluorogenic peptide substrate, 1536-well; inhibition, % at 16 µM; purified calpain II, 30 min; 220,000 tested, 0.37% active; AID 1236, 2008;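 active means inhibition above about 50%, limit read from the data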
# L major viab – Leishmania major promastigote growth inhibition, primary screen. 200,000 tested, 9% active. Leishmania major promastigotes, resazurin fluorescence viability. inhibition, % at 10 µM; in the data active means inhibition above about 50%;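 further: promastigotes grown with compound for 44 hours at 28 °C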
# Hits are given with their value; n = inactive; x = not tested or not shown.
SMILES,ROMK mod,WT yeast gro inh,KCC2 mod,m-calpain inh,L major viab
O=c1c(Cl)c(N2CCN(S(=O)(=O)c3ccc(F)cc3)CC2)cnn1-c1cccc(Cl)c1,x,n,x,n,98
COc1cc(Cl)c(C)cc1NC(=O)c1ccc(NS(=O)(=O)c2ccc(F)c(F)c2)cc1,n,n,n,n,n
CC(NC(=O)c1ccccc1)c1nc2ccccc2n1Cc1ccccc1F (stereo not given),x,n,n,n,53
NS(=O)(=O)c1ccc(N2N=C(c3ccccc3)CC2c2cccc(F)c2)cc1 (stereo not given),x,85,n,n,n
CC(=O)Nc1cccc(OCCCNC(=O)c2cccc3ccccc23)c1,n,x,n,n,x
C=CCn1c(=S)[nH]c2ccc(Br)cc2c1=O,x,n,52,n,n
COc1ccccc1C1/C(=C(\O)c2c(C)nc3c(C)cccn23)C(=O)C(=O)N1CCCN(C)C (stereo not given),n,x,n,x,n
Oc1cccc(/C=N/NC(=S)Nc2cccnc2)c1O,n,n,n,n,98.8
Cc1cc(C(=O)Nn2c(C3CCCCC3)nc3ccccc3c2=O)ccc1[N+](=O)[O-],n,74,n,n,n
O=C(CSc1ncn[nH]1)Nc1nc(-c2ccccc2)cs1,x,n,n,n,93
O=C(CCc1c[nH]c2ccccc12)NC1CC1,n,x,x,n,n
Cc1c(NC(=O)c2noc3c2CCc2ccccc2-3)c(=O)n(-c2ccccc2)n1C,x,n,-3.35,x,n
C=C(C)CNC(=S)N/N=C/c1ccc(NC(C)=O)cc1,n,n,n,62.0,n
C=CCn1c(=S)[nH]c2sc3c(c2c1=O)CCC3,3.2,n,31,n,n
CC(NC(=O)/C(C#N)=C1\N=C(NC(=O)c2ccco2)c2ccccc21)c1ccccc1 (stereo not given),x,x,n,n,x
CCOC(=O)C1=NN(c2cccc(C)c2)C2(S1)SC(C(C)=O)=C(C)N2c1ccccc1 (stereo not given),n,77,n,n,n
COc1ccc(S(=O)(=O)N(C)C)cc1NC(=O)CSc1nc(N)cc(N)n1,x,x,n,n,x
CCCN1C(=O)COc2ccc(-c3n[nH]c(=O)c4ccccc34)cc21,n,n,n,n,n
Nc1c(S(=O)(=O)c2ccccc2)c2nc3ccccc3nc2n1Cc1ccco1,n,n,x,n,77
O=[N+]([O-])c1ccc(O)c(-c2nc(-c3ccccc3)c(-c3cccs3)[nH]2)c1,x,72,n,n,n
N#Cc1c(NC(=O)c2ccc(Cn3cc(Br)cn3)o2)sc2c1CCCCC2,x,n,n,n,n
CCOC(=O)C1=C(c2ccccc2)Nc2ncnn2C1c1cc(OC)cc(OC)c1OC (stereo not given),x,n,n,n,91.7
CC1=CCC(C(=O)O)(C(=O)N/N=C/c2cccs2)C(c2ccc([N+](=O)[O-])cc2)C1 (stereo not given),n,70,x,n,n
CC(=O)c1c(C)[nH]c(C(=O)Nc2cccc(S(=O)(=O)N(C)c3ccccc3)c2)c1C,n,n,n,n,95
CCOc1cc2c(cc1OCC)C(c1ccccc1)N(c1ccccc1)C(=O)C2 (stereo not given),n,n,n,n,81
SMILES,ROMK mod,WT yeast gro inh,KCC2 mod,m-calpain inh,L major viab
CC(=O)Nc1ccc(OCCC[n+]2ccccc2)cc1,x,n,n,n,n
Cc1cccc(-c2noc(CN(C(=O)C(c3ccccc3)c3ccccc3)C(C)C)n2)c1,x,n,n,n,n
CN(C)c1ccc(/C=C/C(=O)c2cccc(Br)c2)cc1,x,n,x,n,n
CCCn1c(NC(=O)c2ccccc2)nc2ccccc21,x,n,9.9,n,n
CCC(=O)Oc1ccc(C(=O)Nc2cccc(C(=O)NC(C)(C)C)c2)cc1,n,n,n,n,n
O=C(C1CCN(c2ccc(N3CCOCC3)nn2)CC1)N1CCN(c2ccc(F)cc2)CC1,n,n,n,x,97
COc1ccc(S(=O)(=O)N2CCN(Cc3ccc(Cl)cc3)CC2)cc1,x,n,n,n,51
Cc1cccc(Sc2c([N+](=O)[O-])ncn2C)c1,n,n,n,n,93
COc1ccc(/C=C/C(=O)NC(=S)NNC(=O)Cc2cccs2)cc1OC,n,n,n,n,98.6
Cc1noc(C)c1S(=O)(=O)Nc1ccc(C(=O)NC2CCCCC2C)cc1 (stereo not given),x,n,n,n,n
O=C(CSc1nnc(COc2ccccc2F)n1-c1ccccc1)NC1CCS(=O)(=O)C1 (stereo not given),n,n,n,n,70
Cc1sc2nc(C)n(/N=C/c3ccc(O)cc3O)c(=O)c2c1C,n,n,n,n,n
